Compound activity (PubChem BioAssay)
Shown are actives, neighbours in structure and some others; about 3% of the full set was active somewhere.
SENP6 inh – inhibitors of human SENP6 protease. Q9GZR1. Recombinant SENP6 catalytic domain, aminoluciferin luminescence. inhibition, % at 10 µM. hit rate 1.8% among 330,000. AID 2599;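 active means inhibition above about 50% at the single tested dose, limit read from the data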
SENP7 inh – inhibitors of human SENP7 protease | recombinant SENP7, Z-RLRGG-aminoluciferin luminescence, 40 min | hit rate 1.5% among 330,000 | inhibition, % at 5 µM | AID 434973;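 active means inhibition above about 50% at the single test dose, limit read from the data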
Target sequence (Q9BQF6 706-1050 limits assumed): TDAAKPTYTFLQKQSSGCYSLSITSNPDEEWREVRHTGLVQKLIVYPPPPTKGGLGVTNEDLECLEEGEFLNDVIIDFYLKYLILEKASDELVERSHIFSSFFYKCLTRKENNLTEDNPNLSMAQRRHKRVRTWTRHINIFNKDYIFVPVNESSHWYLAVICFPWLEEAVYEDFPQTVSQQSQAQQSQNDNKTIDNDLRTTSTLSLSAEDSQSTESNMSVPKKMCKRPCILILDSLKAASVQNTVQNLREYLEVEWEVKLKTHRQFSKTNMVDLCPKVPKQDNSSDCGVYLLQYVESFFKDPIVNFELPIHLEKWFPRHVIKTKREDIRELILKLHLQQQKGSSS
C8 TRAIL sens – sensitizes caspase-8 expressing cells to TRAIL; NB7+C8 cells + TRAIL, ATPlite viability luminescence; inhibition (viability loss, TRAIL sensitization), % at 10 µM; hit rate 1% among 360,000; AID 624354;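 active means compounds causing at least 50% loss of cell viability in the single-dose screen, relative to plate controls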
PPC-1+TRAIL kill – compounds killing PPC-1 cancer cells with TRAIL present (potentiator screen, no TRAIL-free arm); PPC-1 cells + TRAIL, ATPLite viability luminescence; cell killing (% activity), % at 4 µM or 5 µM; hit rate 0.41% among 220,000; AID 1443;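 active means cell killing above 50% in the first pass at 4 µM, then a duplicate retest at 5 µM averaging 50% or more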
SENP8 block-1 – blocks human SENP8 cleavage of Nedd8 substrate | Q96LD8 | recombinant SENP8, Nedd8 substrate fluorescence | inhibition, % at 20 µM | hit rate 0.64% among 360,000 | AID 602440; in the data active means inhibition mostly above about 40%, no sharp cut-off; inactive means mostly below about 27%
Target sequence (Q96LD8 whole entry, looked up): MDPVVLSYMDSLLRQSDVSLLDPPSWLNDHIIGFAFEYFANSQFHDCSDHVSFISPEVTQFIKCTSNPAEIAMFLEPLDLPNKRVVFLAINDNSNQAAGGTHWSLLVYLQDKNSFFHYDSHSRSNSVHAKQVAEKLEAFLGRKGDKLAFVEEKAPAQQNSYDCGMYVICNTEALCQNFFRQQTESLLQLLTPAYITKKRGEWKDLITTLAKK
SENP8 block-2 – SENP8 protease inhibition; purified SENP8, Z-RLRGG-aminoluciferin cleavage, luminescence; inhibition, % at 10 µM; hit rate 1.2% among 330,000; in the data active means inhibition above about 50%
SENP8 confirm – confirmation of human SENP8 protease inhibitors. shares compounds with SENP7 inh. Recombinant SENP8, Z-RLRGG-aminoluciferin luminescence, 60 min. inhibition, % at 12.5 µM. hit rate 40% among 6,200. AID 488912;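 active means mean inhibition across replicates above about 50%, limit read from the data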
SENP6 conf – confirmation of human SENP6 protease inhibitors; AID 488915; shares compounds with SENP7 inh; recombinant SENP6, Z-RLRGG-aminoluciferin luminescence; inhibition, % at 12.5 µM; hit rate 58% among 6,200
SENP7 conf – confirmation of human SENP7 protease inhibitors | shares compounds with SENP7 inh | recombinant SENP7, Z-RLRGG-aminoluciferin luminescence, 40 min | inhibition, % at 12.5 µM | hit rate 69% among 6,200
Casp3 SENP sel – caspase-3 inhibition (SENP selectivity assay); shares compounds with SENP7 inh; purified caspase-3, Z-DEVD-aminoluciferin luminescence, 60 min; inhibition, % at 12.5 µM; hit rate 60% among 6,200; AID 488918;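 active means mean inhibition above about 50%, limit read from the data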
SENP luc ctr – counter-screen for SENP inhibitors: luminescence interference; shares compounds with SENP7 inh; Pre-incubated SENP8/Z-RLRGG-aminoluciferin, luciferase luminescence interference; inhibition, % at 12.5 µM; hit rate 39% among 6,200; AID 488919;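 active means mean inhibition above about 50% when retested at one dose, limit read from the data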
Of the large screens only hits and unclear results are named; the others gave an inactive call (follow-up assays come after a bar, where shown).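 How the source made its calls, unless noted: active means mean inhibition above about 50% in the one-dose retest (limit read from the data); inactive means the rest.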

Cc1ccc(S(=O)(=O)N(C)C)cc1-n1c(SCC(=O)Nc2ccccc2)nc2ccccc2c1=O	SENP6 inh 50.1 | SENP8 confirm inactive | SENP6 conf inactive | SENP7 conf inactive | Casp3 SENP sel inactive | SENP luc ctr inactive
Nc1ccc(O)c2c(=O)cc(-c3ccccc3Cl)oc12	SENP6 inh 60, SENP8 block-2 53 | SENP8 confirm inactive | SENP6 conf inactive | SENP7 conf inactive | Casp3 SENP sel inactive | SENP luc ctr inactive
CCCC(=O)Nc1ccc(NC(=O)c2cccc(OC)c2)nc1	SENP6 inh 52.3 | SENP8 confirm inactive | SENP6 conf inactive | SENP7 conf 75.2 | Casp3 SENP sel 76.4 | SENP luc ctr 52.2
O=C(Nc1sc2c(c1C(=O)O)CCCC2)c1ccc(F)cc1	SENP6 inh 88, SENP8 block-2 75 (no result: PPC-1+TRAIL kill) | SENP8 confirm 88 | SENP6 conf 86 | SENP7 conf 94 | Casp3 SENP sel 80 | SENP luc ctr 78
COc1cc(/C=C/c2ccc3cccc(O)c3n2)cc(Cl)c1OC	SENP6 inh 58, SENP7 inh 55 (no result: PPC-1+TRAIL kill) | SENP8 confirm inactive | SENP6 conf inactive | SENP7 conf inactive | Casp3 SENP sel inactive | SENP luc ctr inactive
O=c1[nH]c(N2CCOCC2)cc2ccccc12	SENP6 inh 91.3, SENP7 inh 95.8, SENP8 block-2 87.1 (no result: PPC-1+TRAIL kill) | SENP8 confirm inactive | SENP6 conf 75.9 | SENP7 conf 60.9 | Casp3 SENP sel inactive | SENP luc ctr inactive
COc1ccc(C(=O)Nc2cc(Cl)ccc2OC(=O)c2ccc(OC)cc2)cc1	SENP6 inh 57, SENP7 inh 55 | SENP8 confirm inactive | SENP6 conf inactive | SENP7 conf inactive | Casp3 SENP sel 54 | SENP luc ctr inactive
CN(C)S(=O)(=O)Oc1ccc(C(=O)Nc2cccc(Cl)c2)cc1	SENP6 inh 58, SENP7 inh 75, SENP8 block-2 70 | SENP8 confirm 83 | SENP6 conf 82 | SENP7 conf 96 | Casp3 SENP sel 63 | SENP luc ctr 72
COc1ccc(/C=C/C=C2\N=C(SC)SC2=O)cc1	SENP6 inh 86, SENP7 inh 91, SENP8 block-2 84 | SENP8 confirm inactive | SENP6 conf inactive | SENP7 conf inactive | Casp3 SENP sel inactive | SENP luc ctr inactive
CCOC(=O)c1sc(NC(=O)c2ccc3ncsc3c2)nc1C	SENP7 inh 59.2 | SENP8 confirm inactive | SENP6 conf inactive | SENP7 conf inactive | Casp3 SENP sel inactive | SENP luc ctr inactive
CCOc1ccc(-c2cn(-c3ccccc3OC)c(=S)[nH]2)cc1	none (no result: PPC-1+TRAIL kill)
Cc1ccc(C(=O)CNc2ccccc2)cc1	none (no result: PPC-1+TRAIL kill)
COCCNC(=S)NCCc1ccc(Cl)cc1Cl	none
COc1ccc(F)cc1C(=O)C1CCCN(Cc2c(C)n(C)n(-c3ccccc3)c2=O)C1 (stereo not drawn)	none
COc1ccccc1Cn1c(=S)[nH]c2cc(C(=O)N3CC(C)CC(C)C3)ccc2c1=O (stereo not drawn)	none (no result: SENP6 inh, SENP7 inh, PPC-1+TRAIL kill, SENP8 block-2)
O=C(Nc1nnc(Cc2ccc(F)cc2)s1)Nc1ccccc1F	none (no result: PPC-1+TRAIL kill)
COc1cc(SC)ccc1C(=O)Nc1ccc(C)cc1C	SENP6 inh 75, SENP7 inh 70, SENP8 block-2 61 | SENP8 confirm inactive | SENP6 conf inactive | SENP7 conf inactive | Casp3 SENP sel inactive | SENP luc ctr inactive
COC(=O)c1cn(NC(=O)c2ccc([N+](=O)[O-])cc2Cl)c(=O)c2ccccc12	none
N/C(=N\OC(=O)C1CCCCC1)c1cccc(Br)c1	SENP6 inh 69.2 (no result: PPC-1+TRAIL kill) | SENP8 confirm inactive | SENP6 conf inactive | SENP7 conf 79.6 | Casp3 SENP sel 68.8 | SENP luc ctr 51.4
O=C(CSc1nnc(CNC(=O)c2cccs2)o1)Nc1cccc(Cl)c1	none (no result: PPC-1+TRAIL kill)
O=C(COC(=O)c1cccc(O)c1)c1ccccc1	SENP6 inh 85.5, SENP7 inh 86.8, SENP8 block-2 78.5 (no result: PPC-1+TRAIL kill) | SENP8 confirm 86.4 | SENP6 conf 86.7 | SENP7 conf 97.2 | Casp3 SENP sel 87.5 | SENP luc ctr 86.5
O=C(Nc1cnc2sccn2c1=O)c1ccc(Cl)cc1Cl	SENP7 inh 56 | SENP8 confirm inactive | SENP6 conf inactive | SENP7 conf inactive | Casp3 SENP sel 53 | SENP luc ctr inactive
CN1C(=O)/C(=C/c2ccc(OCc3ccc(F)cc3)cc2)NC1=S	none (no result: PPC-1+TRAIL kill)
CCOC(=O)Nc1ccc(NCc2ccc(F)cc2)nc1N	SENP6 inh 67.8, SENP8 block-2 57.7 (no result: PPC-1+TRAIL kill) | SENP8 confirm inactive | SENP6 conf inactive | SENP7 conf inactive | Casp3 SENP sel inactive | SENP luc ctr inactive
COCC(C)N1C(=O)Cc2c1nc(N)c1c(N)nc(N3CCN(c4ccccc4F)CC3)c(C#N)c21 (stereo not drawn)	SENP6 inh 74.7 | SENP8 confirm inactive | SENP6 conf inactive | SENP7 conf inactive | Casp3 SENP sel inactive | SENP luc ctr inactive
CN(CC(=O)Nc1ccccc1Cl)C(=O)COC(=O)c1ccc([N+](=O)[O-])s1	SENP6 inh 70, SENP8 block-2 69 (no result: PPC-1+TRAIL kill) | SENP8 confirm 78 | SENP6 conf 85 | SENP7 conf inactive | Casp3 SENP sel inactive | SENP luc ctr inactive
O=C(Nc1cc(C(=O)Nc2ccccc2C(=O)O)cc(C(=O)Nc2ccccc2C(=O)O)c1)c1ccccc1	none (no result: PPC-1+TRAIL kill)
Cc1ccc(NC(=S)c2nc3ccccc3s2)cc1	SENP6 inh 61, SENP7 inh 80, C8 TRAIL sens 44 | SENP8 confirm inactive | SENP6 conf inactive | SENP7 conf inactive | Casp3 SENP sel inactive | SENP luc ctr inactive
COc1ccc(C(=O)Nc2nccs2)cc1	SENP6 inh 51.9 (no result: PPC-1+TRAIL kill) | SENP8 confirm inactive | SENP6 conf inactive | SENP7 conf 63.1 | Casp3 SENP sel 63.8 | SENP luc ctr inactive
O=Cc1cc(N=Nc2ccc(S(=O)(=O)O)cc2)ccc1O	none (no result: PPC-1+TRAIL kill)
COc1ccc(-c2nc(C#N)c(N3CCCCCC3)o2)cc1	SENP7 inh 83.9 | SENP8 confirm inactive | SENP6 conf inactive | SENP7 conf inactive | Casp3 SENP sel inactive | SENP luc ctr inactive
CC(=O)OCC(=O)Nc1c(C)cc(C)cc1C	none
CC(=O)Nc1nc2ccc(NC(=O)c3ccco3)cc2s1	none
CC(=O)C(Cc1cccc(F)c1)(Cc1cccc(F)c1)C(C)=O	none
COc1ccc(S(=O)(=O)N(C)C[C@@H]2OCCCC[C@@H](C)Oc3ccc(NS(=O)(=O)c4cccs4)cc3C(=O)N([C@H](C)CO)C[C@@H]2C)cc1	none (no result: SENP6 inh, SENP7 inh, PPC-1+TRAIL kill, SENP8 block-2)
